Bcl-xL primary = inhibitors of human Bcl-xL, primary screen, biochemical, fluorescence polarization, HTS; GST-Bcl-xL / FITC-Bim BH3 peptide fluorescence polarization; inhibition, % at 10.9 µM; AID 2129, 2009; 0.7% of 320,000 active;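 active = inhibition above the mean of all tested compounds plus 3 SD, cutoff set per campaign, cut at about 30% in these data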;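 also: inhibitors lower millipolarization by displacing the labeled peptide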
EBV gp42 block = Epstein-Barr virus gp42 inhibitors, primary screen, biochemical, uHTS, fluorescence polarization | Glycoprotein 42 (Epstein-Barr virus (strain AG876)), Q1HVG2 | Fluorescence polarization binding assay, mP read-out | inhibition, % (tested at 21.74 µM) | 0.42% of 220,000 active | AID 1085, 2008; in the data active = inhibition above about 50%
eLon inh = inhibitors of E. coli Lon protease, primary screen, biochemical, fluorescence polarization. P0A9M0. purified E. coli Lon protease. inhibition, % at 7.94 µM. 0.42% of 360,000 active. AID 602123, 2011; in the data active = inhibition above about 13%, passing the limit was not always enough
GLD-1 TGE inh = GLD-1/TGE RNA complex disruptors, primary screen, biochemical, fluorescence polarization. AID 2280, 2010. 0.44% of 320,000 active. Female germline-specific tumor suppressor gld-1 (Caenorhabditis elegans), Q17339. inhibition, % at 5.96 µM. purified GLD-1 + fluorescein TGE RNA;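 active = percent inhibition above a per-plate cutoff, the plate mean of test compounds plus 3 SD, cut at about 30% in these data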
MEX-5 binding = MEX-5 zinc finger RNA-binding disruptors – biochemical, C. elegans, fluorescence polarization, MLPCN library, primary screen; AID 1832, 2009; MEX-5/FITC-TCR2 RNA binding; stronger effect = lower value; 0.38% of 300,000 active; activity score (negative = inhibition of binding), % at 10 µM;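 active = inhibition past about -25% in most replicates, and total fluorescence under double the plate's negative control median, limit read from the data; inconclusive = replicates evenly split on the limit, or fluorescence at least double controls; inactive = too little inhibition in most replicates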
Target sequence (Q9XUB2 whole entry, looked up): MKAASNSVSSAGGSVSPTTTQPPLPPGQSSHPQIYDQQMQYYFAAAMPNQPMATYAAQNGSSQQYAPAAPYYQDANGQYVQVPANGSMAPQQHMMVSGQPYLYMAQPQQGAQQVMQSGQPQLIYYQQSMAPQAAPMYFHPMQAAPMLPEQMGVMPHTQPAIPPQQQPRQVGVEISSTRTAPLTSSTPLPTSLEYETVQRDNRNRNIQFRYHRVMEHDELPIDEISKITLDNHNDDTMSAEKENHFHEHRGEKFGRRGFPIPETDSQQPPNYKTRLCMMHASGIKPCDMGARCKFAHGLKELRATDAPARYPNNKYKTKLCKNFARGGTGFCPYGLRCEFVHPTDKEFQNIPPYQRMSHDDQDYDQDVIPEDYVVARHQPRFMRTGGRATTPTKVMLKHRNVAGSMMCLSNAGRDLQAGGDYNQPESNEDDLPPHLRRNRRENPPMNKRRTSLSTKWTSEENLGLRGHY
E coli Lon conf = E. coli Lon protease inhibitor retest, confirmation, biochemical, fluorescence polarization; 31% of 1,400 active; shares compounds with eLon inh; AID 602230, 2012; purified E. coli Lon; inhibition, % at 7.94 µM; in the data active = inhibition above about 16%
Of the large screens only hits and unclear results are named; the others gave an inactive call (follow-up assays come after a bar, where shown). Hits are enriched below; roughly 1.3% of the tested compounds scored in any of these assays.

Cc1ccc2cc(C=C(C#N)C#N)c(Cl)nc2c1	Bcl-xL primary 196.3, eLon inh 163.9, GLD-1 TGE inh 167.0, MEX-5 binding inconclusive | E coli Lon conf 82.9
COCCOC(=O)c1c(N)n(Cc2ccco2)c2nc3ccccc3nc12	Bcl-xL primary 30.7, eLon inh 15.9, GLD-1 TGE inh 63.3 (no result: EBV gp42 block, MEX-5 binding) | E coli Lon conf inactive
CNc1ccc2nc3ccccc3[n+](C)c2c1	Bcl-xL primary 147.4, eLon inh 94.8, MEX-5 binding -41.8 (no result: EBV gp42 block) | E coli Lon conf 106.4
CCN1/C(=C/C=C/C2=[N+](CC)c3ccccc3C2(C)C)C(C)(C)c2ccccc21	eLon inh active (no result: Bcl-xL primary, EBV gp42 block, GLD-1 TGE inh, MEX-5 binding) | E coli Lon conf active
CCOC(=O)[C@]12Cc3c(cc(OC)c(OC)c3OC)[C@H]1N(C1CCCCC1)C(=O)c1ccccc12	none (no result: Bcl-xL primary, EBV gp42 block, GLD-1 TGE inh, MEX-5 binding)
N#CC(C#N)=Cc1ccc(C=C(C#N)C#N)cc1	none (no result: Bcl-xL primary, GLD-1 TGE inh, MEX-5 binding)
COc1ccc(CN2Cc3cc(N4CCCCC4)ccc3-n3nncc3C2)cc1	none (no result: Bcl-xL primary, EBV gp42 block, GLD-1 TGE inh, MEX-5 binding)
COC1CC2C=C(C)C=CC=CC(=O)NC(c3ccccc3)CC=CCCC(O)CC(=O)C2=C1O (stereo unspecified)	none (no result: Bcl-xL primary, EBV gp42 block, GLD-1 TGE inh, MEX-5 binding)
O=C1NCN(c2ccccc2)C12CCN(C(c1cccc3ccccc13)c1nnnn1C1CCCCC1)CC2 (stereo unspecified)	none (no result: Bcl-xL primary, EBV gp42 block, GLD-1 TGE inh, MEX-5 binding)
CN1CC=C2C(C#N)=C(N)C(C#N)(C#N)C(c3ccncc3)C2C1 (stereo unspecified)	Bcl-xL primary 136.2, eLon inh 57.4, GLD-1 TGE inh 87.9, MEX-5 binding -47.0 (no result: EBV gp42 block) | E coli Lon conf 81.1

Source: PubChem
